Records with an inconclusive call do not appear. Active and inactive are the calls of the source. Calls come from the whole dose curve; as a rule, active = well fitted inhibition curve with a large enough effect; inconclusive = small, poorly fitted or top-dose-only effect; inactive = flat fitted curve, though single readings scatter.
What was measured:
Test in all cases: qHTS profiling for inhibitors of Plasmodium falciparum proliferation (AID 504749); note: nearly all actives have a fitted effect of over 60% in size
Settings in all cases: P. falciparum in erythrocytes, SYBR Green DNA, 72 h; series mostly up to 28.7 µM
C2A = tested on: C2A
Method in brief: (§1)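 Three-day growth assay of blood-stage parasites in erythrocytes (0.3% parasitemia, 2.5% hematocrit) at 37 C, 5% CO2, quantified by SYBR Green DNA staining after overnight detergent lysis.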

CP185 = tested on: CP185
Method in brief: as §1

CP191 = tested on: CP191
Method in brief: as §1

CP194 = tested on: CP194
Method in brief: as §1

CP201 = tested on: CP201
Method in brief: as §1

CP211 = tested on: CP211
Method in brief: as §1

CP215 = tested on: CP215
Method in brief: as §1

CP192 = tested on: CP192
Method in brief: as §1

CP203 = tested on: CP203
Method in brief: as §1

Measured: Potency
Potency is the fitted concentration of half-maximal effect.

Cc1cc(N)c2ccccc2[n+]1CCCCCCCCCC[n+]1c(C)cc(N)c2ccccc21
active: C2A 282 nM | CP185 316 nM | CP191 50.1 nM | CP194 361 nM | CP201 642 nM | CP211 144 nM | CP215 809 nM

Cc1c(O)cccc1C(=O)N[C@@H](CSc1ccccc1)[C@H](O)CN1C[C@H]2CCCC[C@H]2C[C@H]1C(=O)NC(C)(C)C
inactive: C2A | CP185 | CP192 | CP211

CSc1ccc2c(c1)C(N1CCN(C)CC1)Cc1ccccc1S2 (centres undefined)
inactive: CP192 | CP201

CCCCOc1cc(C(=O)OCCN(CC)CC)ccc1N
inactive: all assays above

CC(C)(C)C(=O)C(Oc1ccc(Cl)cc1)n1ccnc1 (centres undefined)
inactive: CP185

CC(C(O)c1ccc(O)cc1)N1CCC(Cc2ccccc2)CC1 (centres undefined)
active: C2A 10000 nM | CP185 8910 nM | CP191 7940 nM | CP194 15100 nM

Cc1cc2c(cc1S(N)(=O)=O)S(=O)(=O)CCC2
inactive: all assays above

OCCN1CCN(CCCN2c3ccccc3Sc3ccc(Cl)cc32)CC1
active: CP191 3160 nM
inactive: C2A | CP192

Source: PubChem BioAssay (NCATS)
